Assay results published in PubChem BioAssay AID651671 (Sanford-Burnham Center for Chemical Genomics, 2012).
Some of the results follow. Unmarked numbers belong to inactive results.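 The calls were made as follows: active = activation of at least 7% in one or more replicates; inactive = the rest.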

Test: activation of alpha-dystroglycan glycosylation – single concentration, Pro5-aDG cells, confirmation (AID 651671);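 also: cells exposed to compound for two days before detection; 0% = DMSO-treated Pro5 cells and 100% = DMSO-treated B10-LARGE cells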
Conditions: alpha-DG glycosylation, IIH6 AlphaLISA, active compounds read high, screened at 10 µM (by protocol), scaled to LARGE-overexpressing B10 cells as 100%

CNCC(O)c1cc(F)c(OCc2ccccc2)c(OCc2ccccc2)c1F (stereo unspecified)
activation: 4%
